SMILES strings stand for the structures. Records with an inconclusive call do not appear. Active and inactive are the calls of the source. Calls come from the whole dose curve; as a rule, active = well fitted curve in the direction sought with a large enough effect; inconclusive = small, poorly fitted or top-dose-only effect, or another doubt; inactive = no such curve, though single readings can be large; an effect the other way counts as inactive or inconclusive.

For assay [1], the target named is Alpha-galactosidase (Coffea arabica) (UniProt Q42656). The experiment in a line: Counterscreen for Glucocerebrosidase Inhibitors: qHTS Assay for Coffee Bean alpha-Galactosidase at pH 4.5 (AID 957). Note: series mostly up to about 77 µM. The gist of the method:
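AC50 values derive from Hill-equation modeling of concentration-response data, normalized to no-enzyme and full-activity controls. The pH 4.5 citrate assay used 2 nM coffee bean enzyme and 80 uM fluorogenic substrate for 20 min.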
In general terms: A counterscreen serves to expose hits that act by an unwanted route or on another target.

Assay [2] has the same target. Kind of assay: Counterscreen for Glucocerebrosidase Inhibitors: qHTS Assay for Coffee Bean alpha-Galactosidase at pH 5.9 (AID 998). The gist of the method:
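Green coffee bean enzyme (2 nM) with 4-methylumbelliferyl alpha-D-galactopyranoside (80 uM) in 50 mM citric acid, 0.005% Tween-20, pH 5.9, 20 min at room temperature; compounds 0.7 nM–77 uM. Stopped at pH 10, fluorescence Ex365/Em440; Hill-fit AC50.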

A short description of assay [3]: MultiTox-Fluor Cytotoxicity Assay - LYMP1-002 - Dead Cells (AID 960). Note: potency is the fitted concentration of half-maximal effect; nearly all actives have a fitted effect of over 60% in size. The gist of the method: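 Acute cytotoxicity in a human lymphoblastoid line is scored as rising dead-cell protease signal after 16 hr exposure at 37 C, measured fluorometrically (485/520).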

Chain of Alpha-galactosidase (Coffea arabica) (Q42656 whole entry, looked up): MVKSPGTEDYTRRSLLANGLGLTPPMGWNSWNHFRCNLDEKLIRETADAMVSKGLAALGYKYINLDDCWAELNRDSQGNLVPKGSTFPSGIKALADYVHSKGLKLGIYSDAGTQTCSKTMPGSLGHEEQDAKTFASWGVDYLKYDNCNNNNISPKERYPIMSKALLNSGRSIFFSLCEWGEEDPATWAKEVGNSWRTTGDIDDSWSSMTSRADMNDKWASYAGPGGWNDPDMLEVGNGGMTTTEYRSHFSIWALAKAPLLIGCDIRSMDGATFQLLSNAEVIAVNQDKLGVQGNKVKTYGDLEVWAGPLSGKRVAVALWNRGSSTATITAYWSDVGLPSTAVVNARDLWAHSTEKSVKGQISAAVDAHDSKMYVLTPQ

For `CNc1ncnc2c1ncn2[C@@H]1O[C@@H](CO)[C@H](O)[C@@H]1O`, the molecule was classed as inactive in assay [1] and in assay [2].

As to `Cc1cccc(C)c1OC[C@H](C)N`, the call in assay [1] and in assay [2] was inactive.

`O=C(O)CC[C@@H](NC(=O)c1ccccc1C(=O)O)C(=O)O`: the molecule was classed as inactive in assay [1] and in assay [2].

Consider `CCCCC[C@H](CC(=O)NO)C(=O)N[C@@H](C(=O)N1CCC[C@H]1CO)C(C)C`, for which the call in assay [1] and in assay [2] was inactive.

On to `CN(C)CCCO[C@H]1[C@H]([C@H](O)CO)O[C@H]2OC(C)(C)O[C@@H]21`, for which the call in assay [1] and in assay [2] was inactive.

Regarding `COc1cccc(OC)c1OCCNC[C@@H]1COc2ccccc2O1`, the molecule was called inactive in assay [1] and in assay [2].

Consider `C[C@@H](COc1ccc(/C=C\c2ccccc2)cc1)[N+](C)(C)C`, for which the call in assay [1] and in assay [2] was inactive.

As to `C[C@@H](CN1c2ccccc2Sc2ccccc21)N(C)C`, the molecule was called inactive in assay [1] and in assay [2].

Regarding `O=C(O)/C=C\c1cnc[nH]1`, the molecule was classed as inactive in assay [1] and in assay [2].

Regarding `C[C@H](NCCc1ccc(O)cc1)[C@@H](O)c1ccc(O)cc1`, the molecule was classed as inactive in assay [1] and in assay [2].

For `CCCCC[C@H](O)CCCC(=O)O`, the outcome in assay [1] and in assay [2] was inactive.

Regarding `CN1C[C@@H](C(=O)N[C@]2(C)O[C@]3(O)[C@H]4CCCN4C(=O)[C@H](Cc4ccccc4)N3C2=O)C[C@H]2c3cccc4[nH]cc(c34)C[C@@H]21`, the molecule was called inactive in assay [1] and in assay [2].

As for `Cc1cccc(/C=C\c2ccccc2)n1`, the molecule was called inactive in assay [1] and in assay [2].

As for `CC(C)NC[C@@H](O)COc1ccc(CCOCC2CC2)cc1`, the result in assay [1] and in assay [2] was inactive.

In the case of `C[C@H](O)[C@H](O)[C@@H]1CNc2nc(N)[nH]c(=O)c2N1`, the call in assay [1] and in assay [2] was inactive.

Regarding `C[C@@](N)(Cc1ccc(O)c(O)c1)C(=O)O`, the call in assay [1] and in assay [2] was inactive.

As to `O=C1CC[C@H](N2C(=O)c3ccccc3C2=O)C(=O)N1`, the call in assay [1] and in assay [2] was inactive.

Turning to `COC(=O)C1=C(C)NC(C)=C(C(=O)OCCN(C)Cc2ccccc2)[C@@H]1c1cccc([N+](=O)[O-])c1`, the result in assay [1] and in assay [2] was inactive.

Turning to `CN1CCc2cc(Cl)c(O)cc2[C@H](c2ccccc2)C1`, the outcome in assay [1] and in assay [2] was inactive.

With `COC(=O)[C@H](N)Cc1ccc(Cl)cc1`, the molecule was classed as inactive in assay [1] and in assay [2].

Turning to `NC(=S)c1ccc[n+]([C@@H]2O[C@@H](COP(=O)([O-])OP(=O)(O)OC[C@@H]3O[C@@H](n4cnc5c(N)ncnc54)[C@@H](OP(=O)(O)O)[C@H]3O)[C@@H](O)[C@H]2O)c1`, the result in assay [1] and in assay [2] was inactive.

As for `Cc1cn([C@H]2C[C@H](N=[N+]=[N-])[C@H](CO)O2)c(=O)[nH]c1=O`, the call in assay [1] and in assay [2] was inactive.

Consider `Nc1ncnc2c1ncn2[C@@H]1O[C@@H](COP(=O)(O)OP(=O)(O)OP(=O)(O)OP(=O)(O)OC[C@@H]2O[C@@H](n3cnc4c(N)ncnc43)[C@@H](O)[C@H]2O)[C@H](O)[C@@H]1O`, for which the molecule was called inactive in assay [1] and in assay [2].

With `C[C@H](N)C(=O)OC(C)(C)Cc1ccc(Cl)cc1`, the outcome in assay [1] and in assay [2] was inactive.

Turning to `CC1=C(\C=C/C(C)=C/C=C\C(C)=C\C(=O)O)C(C)(C)CCC1`, the call in assay [1] and in assay [2] was inactive.

`CNc1ncnc2c1ncn2[C@H]1C[C@@H](OP(=O)(O)O)[C@H](COP(=O)(O)O)O1`: the result in assay [1] and in assay [2] was inactive.

Regarding `CC(C)COC[C@H](CN(Cc1ccccc1)c1ccccc1)N1CCCC1`, the molecule was classed as inactive in assay [1] and in assay [2].

For `N.N.N.N.N.N.N.N.N.N.N.N.N.N.O.O.[Ru].[Ru].[Ru]`, the outcome in assay [1] and in assay [2] was inactive.

On to `CCCCCCCCCCCCCCCC(=O)NC[C@@H](COP(=O)([O-])OCC[N+](C)(C)C)OCC`, for which the molecule was classed as inactive in assay [1] and in assay [2].

Consider `CC(=O)[C@@]1(O)Cc2c(O)c3c(c(O)c2[C@H](O[C@H]2C[C@H](N)[C@H](O)[C@H](C)O2)C1)C(=O)c1ccccc1C3=O`, for which the call in assay [1] and in assay [2] was inactive.

For the molecule `COC(=O)[C@](C)(N)Cc1ccc(O)cc1`, the outcome in assay [1] and in assay [2] was inactive.

As for `Cc1ccc(OC[C@H](O)[C@H](C)NC(C)C)c2c1CCC2`, the result in assay [1] and in assay [2] was inactive.

`NC(=O)c1cc[n+](CC2=C(C(=O)O)N3C(=O)[C@@H](NC(=O)[C@H](c4ccccc4)S(=O)(=O)[O-])[C@@H]3SC2)cc1`: the outcome in assay [1] and in assay [2] was inactive.

For the molecule `CCCN(CCC)C(=O)[C@@H](CCC(=O)O)NC(=O)c1ccccc1`, the result in assay [1] and in assay [2] was inactive.

Regarding `CCCCCCCCCCCCCCCCCCOC[C@@H](COP(=O)([O-])OCC[N+](C)(C)C)OC`, the molecule was classed as inactive in assay [1] and in assay [2].

With `NC(=O)C1=CN([C@@H]2O[C@@H](COP(=O)(O)OP(=O)(O)OC[C@@H]3O[C@H](n4cnc5c(N)ncnc54)[C@@H](OP(=O)(O)O)[C@@H]3O)[C@H](O)[C@@H]2O)C=CC1`, the outcome in assay [1] and in assay [2] was inactive.

`CCCCCN(CCCCC)C(=O)[C@H](CCC(=O)O)NC(=O)c1ccc(Cl)c(Cl)c1`: the molecule was called inactive in assay [1] and in assay [2].

`O=C1c2c(O)cc(O)cc2O[C@@H](c2ccc(O)c(O)c2)[C@H]1O`: the outcome in assay [1] and in assay [2] was inactive.

On to `O=c1n(CC2CO2)c(=O)n(CC2CO2)c(=O)n1CC1CO1` (configuration not stated), for which the Potency in assay [3] was 31.6 µM (active).

The values above are taken from PubChem BioAssay (NCATS).
